# Screen size: about 13,000 compounds; about 3,200 (25%) showed an effect of 50% or more. Some of the results follow.
# System: P. falciparum stage V gametocytes
# Design: BacTiter-Glo ATP luminescence viability of purified stage V gametocytes in 384-well plates, per cent inhibition versus DMSO
# Settings: 48 h, 5 µM; inhibitor
row,SMILES,% Inhibition
1,COc1ccc(Cl)cc1N1CCN(CCCNC(=O)c2ccc(-c3nc4cc(Cl)c(F)cc4[nH]3)s2)CC1 [TCMDC-140102],7.975%
2,O=S(=O)(NC1CCN(c2ccnc3cc(Cl)ccc23)C1)c1cccs1 (stereo not drawn) [TCMDC-133398],1.762%
3,COC(=O)c1cccc(NC(=O)NC2CCN(c3ccnc(NCc4ccc(F)cc4)n3)CC2)c1 [TCMDC-133636],29.63%
4,Cc1ccccc1CNCC(O)c1cccc(C(F)(F)F)c1 (stereo not drawn) [TCMDC-140393],2.038%
5,CCNc1cc(C)nc(Nc2ccc(NC(=O)c3ccccc3Br)cc2)n1 [TCMDC-124985],22.04%
6,N#Cc1cccc(NC(=O)Nc2ccc(-c3ccc(-c4nc5ccc(C(F)(F)F)cc5[nH]4)cc3)cc2)c1 [TCMDC-133190],-5.798%
7,COc1cc(NC(=O)N2CCOC(CCN3CCC(c4ccccc4)CC3)(c3ccc(Cl)c(Cl)c3)C2)cc(OC)c1OC (stereo not drawn) [TCMDC-135349],-27.1%
8,O=C(Cc1ccc(NC(=O)c2ccc(O)c(-c3ccc(Cl)c(Cl)c3)c2)cc1)NCCN1CCOCC1 [TCMDC-140853],-3.124%
9,CC(=O)Nc1ccc(CNC2Cc3ccc(-c4ccc(Cl)c(Cl)c4)cc3C2)cc1 (stereo not drawn) [TCMDC-133070],12.53%
10,CCc1ccc(CN2CCC(CN(C(=O)c3ccccc3)c3ccc(Cl)cc3)CC2)cc1 [TCMDC-135382],136.1%
11,COc1ccccc1CN1CCC(CNC(=O)c2cc(-c3ccc(N(C)C)cc3)cs2)C1.O=C(O)C(F)(F)F (stereo not drawn) [TCMDC-134451],95.05%
12,Cc1cc(CN2CCCN(c3ccc4c(c3)CCN(Cc3ccc(-c5ncc[nH]5)cc3)CC4)CC2)n(C)n1 [TCMDC-136550],22.45%
13,C=C1C(C(=O)OCC)=CN(CC)c2cc(O[C@@H]3CCN(C(=O)OC(C)(C)C)C3)ccc21 [TCMDC-135647],15.51%
14,CN(C)CCOc1ccc(/C(=C(/CCCn2ccnc2)c2ccccc2)c2ccc(O)cc2)cc1 [TCMDC-138900],-20.55%
15,COCCN1CCC(NCC(C)(C)c2nc(-c3ccc(Cl)c(O)c3)c(-c3ccncc3)[nH]2)CC1 [TCMDC-140926],-95.92%
16,Cc1[nH]c(C)c(-c2ccc(-c3cccc(Cl)c3)nc2)c(=O)c1Br [TCMDC-136160],67.06%
17,CN1CCN(CC(=O)Nc2ccc(-c3csc(-c4nc5ccccc5[nH]4)c3)cc2)CC1 [TCMDC-132392],-27.46%
18,Cc1c(C(=O)C2CC2CN2CCC(N3CCCCC3)CC2)sc2ccccc12 (stereo not drawn) [TCMDC-132576],19.76%
19,COc1cc(/C=N/Nc2nc(Nc3ccccc3)nc(Nc3ccccc3)n2)ccc1OCc1ccccc1[N+](=O)[O-] [TCMDC-125793],59.87%
20,FC(F)(F)c1cnc(Sc2nnc(-c3ccncc3)o2)c(Cl)c1 [TCMDC-123767],83.92%
21,N#Cc1ccc(NC(=O)Nc2ccc(OC(F)(F)F)cc2)cc1 [TCMDC-123773],69.14%
22,COc1cc(N(Cc2ccccc2C)S(=O)(=O)Cc2ccccc2[N+](=O)[O-])c(OC)cc1Cl [TCMDC-141749],44.47%
23,COc1cccc(C(NC(=O)c2ccccc2)c2ccc3cccnc3c2O)c1 (stereo not drawn) [TCMDC-125755],75.54%

row,SMILES,% Inhibition
1,Cc1[nH]nc2ccc(-c3cc(OC[C@@H](N)Cc4ccccc4)cnc3-c3ccc(OCc4cccc(F)c4)cc3)cc12 [TCMDC-136225],97.54%
2,CO/C(=C\C=C\c1cc2cc(Cl)c(Cl)cc2[nH]1)C(=O)NCCCN1CC(C)N(C)CC1C (stereo not drawn) [TCMDC-139044],-57.76%
3,COc1cc(C)nc2ccc(NC(=O)c3cc([N+](=O)[O-])cc([N+](=O)[O-])c3)cc12 [TCMDC-139382],32.9%
4,Cc1csc(-c2nc(NCCc3c(C)noc3C)ncc2-c2ccsc2)n1 [TCMDC-125354],34.89%
5,Cc1ccc(S(=O)(=O)n2cc(-c3ccnc(N)c3)c3cc(Br)cnc32)cc1 [TCMDC-134306],-5.282%
6,COc1cccc(C(=O)C2CC2CN2CC=C(c3c[nH]c4cccc(Br)c34)CC2)c1 (stereo not drawn) [TCMDC-136773],-17.42%
7,O=C(/C=C/c1ccc(Cl)c(Cl)c1)NCCCCCN1CCCC(CNC(=O)Nc2ccc(C(F)(F)F)cc2)C1 (stereo not drawn) [TCMDC-139521],91.99%
8,CN(CCO)Cc1ccc(-c2ccc(NS(=O)(=O)c3cccc4cccnc34)cc2)cc1 [TCMDC-136473],-2.439%
9,Cc1cccc(Cn2ccc3c(N)nc(N)nc32)c1 [TCMDC-137327],54.63%
10,COc1ccc(CN2CCC(CN3CC4(OC3=O)c3ccccc3-c3ccccc34)C2)c(O)c1 (stereo not drawn) [TCMDC-136069],30.12%
11,NC(=O)c1cc2nc(NC3CCC3)nc(Nc3cccc4[nH]ncc34)c2[nH]1 [TCMDC-137005],21.61%
12,CC(=O)c1cccc2[nH]c(C(=O)NC3CCC(CCN4CCc5ccc(C#N)cc5C4)CC3)cc12 (stereo not drawn) [TCMDC-139218],4.712%
13,Cc1sc(NC(=O)Cc2cccc(C(F)(F)F)c2)nc1-c1cccc(Cl)c1 [TCMDC-125144],54.43%
14,COc1ccc(C(=O)N2CCC(CN3CCOC(c4ccccc4)(c4ccccc4)C3)CC2)cc1 [TCMDC-136347],57.99%
15,CC(C)c1ccc2c(c1)c(SC(C)(C)C)c(CC(C)(C)C#N)n2Cc1ccc(Cl)cc1 [TCMDC-131974],-57.09%
16,CC[C@H]1CN2CC[C@@H]1C[C@H]2[C@H](O)c1ccnc2ccc(Cl)cc12 [TCMDC-141353],-5.728%
17,O=C(Nc1ccccc1)N(Cc1cccc(-c2ccc(CNC3CCCC3)cc2)c1)C1CCN(Cc2ccccc2)CC1 [TCMDC-140589],100.6%
18,Cc1[nH]c2ccccc2c(=O)c1Br [TCMDC-137427],12.8%
19,Fc1ccc2[nH]c(-c3cccc(-c4ccc(CN5CCC(CCN6CCCCC6)CC5)cc4)c3)nc2c1 [TCMDC-133940],104.4%
20,Cc1ccc(CON2C(N)=NC(N)=NC2(C)C)cc1C [TCMDC-131660],9.174%
21,CC(C)n1cc2c(ccc3nc(N)nc(N)c32)n1 [TCMDC-137865],-36.93%
22,O=C(Nc1ccc(-c2nc3ccccc3[nH]2)cc1)c1cncc(Br)c1 [TCMDC-123692],2.548%
23,CCCNc1ccc2nccc(CCN3CCC(NCc4ccc5c(n4)NC(=O)CS5)CC3)c2n1 [TCMDC-141591],39.25%

row,SMILES,% Inhibition
1,O=C(Cn1c(SCc2cccc(F)c2F)cc(=O)c2ccccc21)N(CCc1cnc[nH]1)Cc1ccc(-c2ccc(C(F)(F)F)cc2)cc1 [TCMDC-141484],44.33%
2,COc1cc2nc(N3CCC(CNC(=O)c4ccc(OC(F)(F)F)cc4)CC3)nc(N)c2cc1OC.O=C(O)C(F)(F)F [TCMDC-138211],-26.96%
3,COc1ccc2nccc([C@@H](O)CN3CCC(NC(=O)c4ccc(Cl)c(Cl)c4)CC3)c2c1 [TCMDC-141036],-20.77%
4,CSc1nnc2n(Cc3ccccc3)c(=O)c3c(n12)-c1ccccc1CC31CCCCC1 [TCMDC-125076],-1.112%
5,CS(=O)(=O)c1ccccc1CNC(=O)c1cccc(-c2ccc(-c3nc4cc(C(F)(F)F)ccc4[nH]3)cc2)c1 [TCMDC-132506],-36.65%
6,COc1cc(C(=O)NC2CC(C)(C)NC(C)(C)C2)ccc1-c1cc2cc(Cl)c(Cl)cc2[nH]1 [TCMDC-139693],-5.047%
7,CS(=O)(=O)c1ccc2c(c1)CCN(CCC1CCC(NC(=O)c3cc4cccc(Br)c4[nH]3)CC1)CC2 (stereo not drawn) [TCMDC-141425],-26.4%
8,CC(C)NCC(O)Cn1c2ccc(Br)cc2c2cc(Br)ccc21 (stereo not drawn) [TCMDC-124100],43.74%
9,CCOC(=O)c1c(NC(=O)c2ccccc2)sc2c(O)c(CNC3CCCCC3)ccc12 [TCMDC-124070],25.8%
10,Cc1ccc(Oc2cnn(C)c(=O)c2Nc2cccc(C(=O)NCCc3ccccn3)c2)c(C)c1 [TCMDC-124786],34.52%
11,COc1cc2nc(N3CCC(CNC(=O)c4cc5ccccc5s4)CC3)nc(N)c2cc1OC [TCMDC-138189],0.3187%
12,Cn1nccc1C(=O)NCCNCc1ccc(-c2cccc(-c3nc4cc(C(F)(F)F)ccc4[nH]3)c2)cc1.O=C(O)C(F)(F)F [TCMDC-133006],-36.49%
13,CC(CN(C)C)C(=O)Nc1cccc(-c2ccc(-c3nc4ccccc4[nH]3)s2)c1 (stereo not drawn) [TCMDC-137102],-38.48%
14,CC(CCc1ccccc1)NCC(O)c1cccc(C(F)(F)F)c1 (stereo not drawn) [TCMDC-131247],18.39%
15,O=c1nc(C=Cc2ccc(Br)cc2)oc2ccccc12 [TCMDC-123878],22.17%
16,FC(F)(F)c1ccc2[nH]c(-c3cccc(-c4cccc(CNCC5CCCO5)c4)c3)nc2c1.O=C(O)C(F)(F)F (stereo not drawn) [TCMDC-133102],-56.01%
17,CC1(C)N=C(N)N=C(N)N1OCc1cc(Cl)cc2c1OCOC2 [TCMDC-131577],12.67%
18,Cn1cc(CN2CCC(OC(c3ccccc3)c3ccc(Cl)cc3)CC2)cn1 (stereo not drawn) [TCMDC-136165],63.85%
19,Cc1sc(N2CCN(C)CC2)nc1C(=O)Nc1ccc(F)cc1C(F)(F)F [TCMDC-134302],-2.511%
20,C[C@H](N[C@H]1CCCc2c1[nH]c1ccc(Br)cc21)c1ccccc1 [TCMDC-138915],-58.95%
21,CC(Cc1ccc(OCCOc2ccccc2)cc1)NCC(O)c1cccc(Cl)c1 (stereo not drawn) [TCMDC-138939],12.28%
22,CN1CCC(N2CCN(Cc3cccc(-c4ccc(-c5nc6ccc(C(F)(F)F)cc6[nH]5)cc4)c3)CC2)CC1 [TCMDC-133842],104%
23,FC(F)(F)c1cccc(N2CCC(CN3CCC(c4c[nH]c5ccccc45)CC3)CC2)n1 [TCMDC-134280],19.45%

# Source: article PMC4552634, “A New Set of Chemical Starting Points with Plasmodium falciparum Transmission-Blocking Potential for Antimalarial Drug Discovery” (PLoS ONE, 2015)
